WRN inhibitor – qHTS for Inhibitors of WRN Helicase | WRN helicase unwinding, fluorescent forked duplex, kinetic | Potency, µM (titrated, usually from 114 µM), usual class: inhibitors | hit rate 0.46% among 360,000; further: nearly all actives have a fitted effect of over 55% in size
Target sequence (Q14191 whole entry, looked up): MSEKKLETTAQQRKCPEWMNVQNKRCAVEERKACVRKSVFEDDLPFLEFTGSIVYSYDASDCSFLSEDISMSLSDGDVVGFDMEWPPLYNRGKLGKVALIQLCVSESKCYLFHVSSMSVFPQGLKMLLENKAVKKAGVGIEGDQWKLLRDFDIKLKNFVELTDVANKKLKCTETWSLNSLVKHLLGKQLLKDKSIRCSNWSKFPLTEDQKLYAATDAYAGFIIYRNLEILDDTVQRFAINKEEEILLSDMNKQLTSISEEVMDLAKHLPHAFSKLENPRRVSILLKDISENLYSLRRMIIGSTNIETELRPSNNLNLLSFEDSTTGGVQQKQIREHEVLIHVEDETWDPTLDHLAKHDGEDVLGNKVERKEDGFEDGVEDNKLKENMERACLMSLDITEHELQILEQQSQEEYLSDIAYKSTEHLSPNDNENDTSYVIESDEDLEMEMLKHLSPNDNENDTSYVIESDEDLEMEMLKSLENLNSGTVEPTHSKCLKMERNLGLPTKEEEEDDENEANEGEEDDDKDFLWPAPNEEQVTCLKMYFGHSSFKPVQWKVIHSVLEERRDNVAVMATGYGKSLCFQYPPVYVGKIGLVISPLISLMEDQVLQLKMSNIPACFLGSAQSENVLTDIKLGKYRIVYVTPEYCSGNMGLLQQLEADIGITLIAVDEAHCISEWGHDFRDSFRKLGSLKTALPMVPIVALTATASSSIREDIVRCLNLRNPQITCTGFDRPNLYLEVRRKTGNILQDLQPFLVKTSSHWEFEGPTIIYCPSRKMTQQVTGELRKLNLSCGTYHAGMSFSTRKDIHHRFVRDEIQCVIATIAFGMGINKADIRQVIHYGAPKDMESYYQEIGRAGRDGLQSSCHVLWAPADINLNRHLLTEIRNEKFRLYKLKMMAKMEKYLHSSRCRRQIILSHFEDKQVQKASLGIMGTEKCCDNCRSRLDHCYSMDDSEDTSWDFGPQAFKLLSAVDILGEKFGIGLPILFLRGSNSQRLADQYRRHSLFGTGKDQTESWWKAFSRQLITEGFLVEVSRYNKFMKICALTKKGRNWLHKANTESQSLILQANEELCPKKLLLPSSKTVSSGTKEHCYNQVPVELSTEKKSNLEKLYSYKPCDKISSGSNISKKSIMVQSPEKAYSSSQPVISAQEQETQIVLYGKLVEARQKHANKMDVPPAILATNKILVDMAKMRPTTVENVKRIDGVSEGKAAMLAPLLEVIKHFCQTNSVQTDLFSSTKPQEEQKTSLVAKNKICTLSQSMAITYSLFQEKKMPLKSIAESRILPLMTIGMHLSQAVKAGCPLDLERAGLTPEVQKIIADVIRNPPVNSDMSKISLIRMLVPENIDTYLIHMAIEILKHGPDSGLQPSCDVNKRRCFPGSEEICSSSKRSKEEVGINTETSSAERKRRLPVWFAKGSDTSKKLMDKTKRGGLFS
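WRN at 20 nM final was preincubated with compound for 15 min at room temperature; reaction started with 100 nM forked duplex oligonucleotide carrying fluorophore and quencher plus 2 mM ATP (final). Unwinding followed kinetically by red fluorescence (ex 525/em 598 nm).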
POLK inh – qHTS for Inhibitors of Polymerase Kappa. DNA polymerase kappa (Homo sapiens), Q9UBT6. purified Pol kappa, fluorescent DNA synthesis assay, 10 min. Potency, µM (series often up to 107 µM), most hits filed as inhibitors. hit rate 0.53% among 400,000. AID 588579, 2011
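Activity was followed as the change in fluorescence between reads at 0 and 10 min after starting the reaction with 50 nM substrate. Beforehand, 10 nM polymerase had been preincubated with compound for 15 min at room temperature.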
POLH inh – qHTS for Inhibitors of Polymerase Eta; DNA polymerase eta (Homo sapiens), Q9Y253; recombinant Pol eta, fluorescent DNA replication assay; Potency, µM (titrated, usually from 114 µM), hits mostly inhibitors; hit rate 1.2% among 390,000; AID 588591, 2011
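Fluorescent replication assay: 50 nM final substrate added after a 15 min room-temperature compound preincubation with 10 nM enzyme. Signal taken at 0 min and again at 10 min.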
PI5P4Ka inh – qHTS for Inhibitors of phosphatidylinositol 5-phosphate 4-kinase (PI5P4K) | max response, % | PI5P4Kalpha enzyme, ADP-Glo luminescence, 60 min; active compounds read low | Phosphatidylinositol 5-phosphate 4-kinase type-2 alpha (Homo sapiens), P48426 | hit rate 1.2% among 330,000 | AID 652105, 2013; active means max response of -50% or lower; inconclusive means between -30% and -50%; inactive means -30% or higher; further: value at the top dose of about 77 µM
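Controls without substrate or without enzyme flank wells where PI5P4Kalpha converts substrate using 5 microM ATP (final). Incubation lasts 60 minutes at room temperature; ADP formed is read by ADP-Glo luminescence.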
POLI inh – qHTS for Inhibitors of Polymerase Iota; DNA polymerase iota (Homo sapiens), Q9UNA4; Pol iota fluorescent replication assay, 10 min; Potency, µM (doses to about 115 µM), hits mostly inhibitors; hit rate 1% among 390,000
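Pol iota at 10 nM preincubated 15 min with compounds at room temperature; reaction started with fluorescent substrate, 50 nM final. Fluorescence read kinetically at 0 and 10 min; buffer-only wells as negative control.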
POLB inh – qHTS Assay for Inhibitors of DNA Polymerase Beta. P06746. Pol beta primer extension/strand displacement, fluorescence kinetic. Potency, µM (highest dose often 114 µM), most hits filed as inhibitors. hit rate 1.3% among 340,000. AID 485314, 2010
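Kinetic readout of DNA synthesis with strand displacement by Pol beta. Compound and 10 nM enzyme sit 15 min at room temperature; 50 nM substrate starts the reaction, read immediately and at 10 min.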
Each line names hits and unclear results; the compound was inactive in the other large screens; ! = not active in a repeat. In the library only some 2.8% were active in any assay of this set; here they are far more common. Unless noted, the call rests on the fitted dose curve; in most records, active means well fitted curve in the direction sought with a large enough effect; inconclusive means small, poorly fitted or top-dose-only effect, or another doubt; inactive means no such curve, though single readings can be large; an effect the other way counts as inactive or inconclusive.

COCCn1c(C)cc(C(=O)COC(=O)c2cncc(Br)c2)c1C	none
Cc1sc2ncn(CC(=O)N3CCCC(C)C3)c(=O)c2c1S(=O)(=O)N1CCCCC1 (stereo unspecified)	none
CCNC(=O)CSc1ncnc2sccc12	POLH inh 22µM, PI5P4Ka inh inconclusive, POLI inh inconclusive, POLB inh inconclusive
CC(C)Cc1ccc(CN2CCCC(NC(=O)CCN3CCCCC3=O)C2)cc1 (stereo unspecified)	POLB inh inconclusive
Cc1[nH]n(-c2ccccc2)c(=O)c1C(c1ccc(O)c([N+](=O)[O-])c1)c1c(C)[nH]n(-c2ccccc2)c1=O	WRN inhibitor inconclusive, POLH inh 28µM, POLI inh inconclusive (no result: POLB inh)
N#C/C(=C/c1ccc(-c2cc(C(=O)O)cc(C(=O)O)c2)o1)c1nc2ccccc2s1	POLB inh 20µM (no result: WRN inhibitor, POLK inh, POLH inh, PI5P4Ka inh, POLI inh)
CN(CCc1ccccc1)C(C(=O)Nc1ccc2c(c1)OCCO2)C1CC1 (stereo unspecified)	none (no result: POLK inh, POLH inh, POLI inh, POLB inh)
CC(C(=O)N(C)C1CCS(=O)(=O)C1)N1C(=O)/C(=C/c2ccc(F)cc2)SC1=S (stereo unspecified)	PI5P4Ka inh inconclusive
COc1cc(NC(=O)C2CCCN(S(=O)(=O)c3ccc4c(c3)CCCN4C(C)=O)C2)cc(OC)c1 (stereo unspecified)	none
NC(=O)c1ccc(N2CCN(c3ccc(O)cc3)CC2)c([N+](=O)[O-])c1	PI5P4Ka inh -55, POLI inh inconclusive
O=C(CSc1c2c(nc3ccc(Cl)cc13)CCCC2)N1CCN(C(=O)c2ccco2)CC1	POLK inh inconclusive, POLI inh 20µM (no result: POLB inh)
Cc1ccc(CNC(=O)COC(=O)c2ccc(S(=O)(=O)NCc3ccco3)cc2)cc1	none (no result: POLB inh)
O=C(CSc1ccc(-c2cccnc2)nn1)Nc1ccc(F)cc1	none
COc1cc(-n2nc(C)c3c2OC(N)=C(C#N)C3c2ccccc2)c(Cl)c(Br)c1O (stereo unspecified)	POLH inh inconclusive, PI5P4Ka inh -56.8, POLI inh inconclusive
Cc1ccc(-c2cc(-c3ccc(F)cc3)c(C#N)c(N)n2)o1	PI5P4Ka inh -67
O=C(NC(NC1CCS(=O)(=O)C1)C(=O)c1cccs1)c1ccccc1 (stereo unspecified)	none
Cc1nc(C)c(-c2csc(Nc3ccc(C(=O)O)c(O)c3)n2)s1	POLH inh inconclusive, PI5P4Ka inh -72
S=C(NCCCN1CCOCC1)Nc1cccc(-c2nnc3n2CCCCC3)c1	none
CC1=NN(c2ccc([N+](=O)[O-])cc2)C(=O)/C1=C\N(C)C	PI5P4Ka inh inconclusive
COC(=O)c1ccc2c(c1)NC(=O)C1CCCN21 (stereo unspecified)	WRN inhibitor inconclusive (no result: POLB inh)
CCCCOc1cc(NCc2ccccc2)c2ncn(C(C)C)c2c1	POLI inh inconclusive (no result: POLB inh)
C[C@@](N)(Cc1ccc(O)c(O)c1)C(=O)O	POLK inh 3.55µM! (no result: WRN inhibitor, POLH inh, PI5P4Ka inh, POLI inh, POLB inh)
CCCC(=O)Nc1ccc(C(=O)N/N=C/c2ccc([N+](=O)[O-])o2)cc1	POLH inh inconclusive, POLI inh inconclusive, POLB inh 45µM
CC(=O)Oc1ccc(C(=O)Nc2cccc(-c3nnc(-c4ccco4)o3)c2)cc1	POLB inh 20µM
CC1CCC(NC(=O)COC(=O)c2ccc3ncsc3c2)CC1 (stereo unspecified)	POLI inh inconclusive (no result: POLB inh)
Cc1ccn2c(=O)nc(SCC(=O)NCc3ccccc3)nc2c1	WRN inhibitor inconclusive, POLH inh 22µM, PI5P4Ka inh inconclusive, POLI inh 45µM (no result: POLB inh)
COc1ccc(OC)c(Nc2nc3ccccc3n3c(C)nnc23)c1	none (no result: WRN inhibitor, PI5P4Ka inh)
O=C(CCc1nc2ccccc2c(=O)[nH]1)N1CCCc2ccccc21	POLH inh 50µM (no result: POLB inh)
O=C(CSc1nc2ccccc2c(=O)n1Cc1ccccc1)Nc1ccc(Br)cc1C(=O)O	POLH inh 89µM, PI5P4Ka inh -75, POLI inh inconclusive, POLB inh inconclusive
Cc1ccc(SCc2cc(=O)[nH]c(/N=C(\N)Nc3ccc(C)c(C)c3)n2)cc1	none (no result: PI5P4Ka inh)
